Results filed as inconclusive are left out.

Results on 16 compounds are retold here after PubChem BioAssay (NCATS).

The first test is described as follows: qHTS for identification of novel therapeutic agents for treatment of microphthalmiaassociated transcription factor (MiT) renal cell carcinoma (RCC) (AID 1963991). Conditions: TFE3-RCC UOK109 viability, CellTiter-Glo, 48 h; measured here: UOK109 Z-AUC; stronger effect = lower value. The method, boiled down:
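Three TFE3-fusion RCC cell lines (UOK109, UOK124, UOK145), 500 cells/well, were exposed to the 1912-compound MIPE 4.0 library for 48 hours at 37 C. Viability was read by CellTiter-Glo luminescence, normalised to DMSO (100%) and empty wells (0%), with 11-concentration curve fits.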
In general terms: In qHTS, concentration-response curves come from the screen itself.
As to `CC=CC(=O)N(CC)c1ccccc1C`, the z-score is 1.15.

In the case of `CO[C@H]1C=CC=C(C)C(=O)NC2=CC(=O)C(NCCN(C)C)=C(C[C@@H](C)C[C@H](OC)[C@@H](O)[C@@H](C)C=C(C)[C@@H]1OC(N)=O)C2=O`, the z-score was -1.45.

Consider `CCC(CC)[C@H](NC(C)=O)[C@@H]1[C@H](O)[C@@H](C(=O)O)C[C@@H]1N=C(N)N`, for which the z-score came to 0.127.

On to `OC[C@H]1O[C@@H](n2cnc3c2NC=NC[C@@H]3O)C[C@H]1O`, for which the z-score amounted to 0.518.

In turn, `COc1ccc2c3c1OC1C[C@@H](O)C=C[C@@]31CCN(C)C2` (stereo partly drawn) returned a z-score of 0.657.

Turning to `CC[C@H]1OC(=O)[C@H](C)[C@@H](O[C@H]2C[C@@](C)(OC)[C@@H](O)[C@H](C)O2)[C@H](C)[C@@H](O[C@@H]2O[C@H](C)C[C@H](N(C)C)[C@@H]2O)[C@](C)(O)C[C@@H](C)CN(C)[C@H](C)[C@@H](O)[C@]1(C)O`, the z-score was -4.

`O=C(CCc1ccc(O)cc1)c1c(O)cc(O)cc1O[C@@H]1O[C@H](CO)[C@H](O)[C@H](O)[C@H]1O`: the z-score is -0.101.

With `CN(C)c1cc(NC(=O)CNC(C)(C)C)c(O)c2c1C[C@@H]1C[C@H]3[C@H](N(C)C)C(=O)C(C(N)=O)=C(O)[C@@]3(O)C(=O)C1=C2O`, the z-score was 1.85.

For `CC(C)(C)COc1ccc(-n2cc(C(=O)O)cn2)cc1C#N`, the z-score came to 1.01.

Turning to `C[C@@H]1CCN(C(=O)CC#N)C[C@H]1N(C)c1ncnc2[nH]ccc12`, the z-score was -0.116.

For the compound `NC1CCC(Nc2nc(Nc3ccc(C(=O)N4CCCCC4)cc3)c3ncn(-c4cccc(F)c4)c3n2)CC1` (stereo not drawn), the z-score was determined as 0.32.

`O=c1ccn([C@@H]2O[C@H](CO)[C@H](O)[C@H]2O)c(=O)[nH]1` yielded a z-score of 0.533.

Consider `C=C1C(=O)OC2C=C(C)CCC=C(C)CCC12` (stereo not drawn), for which the z-score came out at 0.459.

On to `Nc1ncnc2c1ncn2[C@@H]1O[C@@H](CO)[C@H](O)[C@H]1O`, for which the z-score came to 0.834.

`CC(=Cc1ccccc1)C=C1SC(=S)N(CC(=O)O)C1=O` showed a z-score of 1.2.

Turning to `COc1cc(O)c2c(c1)C(=O)c1cc(C)cc(O)c1C2=O`, the z-score was found to be 1.36.

Staying with this test, now noted: TFE3-RCC viability, CellTiter-Glo, 48 h; measured here: UOK124 Z-AUC; stronger effect = lower value.
As to `CC=CC(=O)N(CC)c1ccccc1C`, the z-score was determined as 0.231.

`CO[C@H]1C=CC=C(C)C(=O)NC2=CC(=O)C(NCCN(C)C)=C(C[C@@H](C)C[C@H](OC)[C@@H](O)[C@@H](C)C=C(C)[C@@H]1OC(N)=O)C2=O` came in with a z-score of -3.65.

On to `CCC(CC)[C@H](NC(C)=O)[C@@H]1[C@H](O)[C@@H](C(=O)O)C[C@@H]1N=C(N)N`, for which the z-score is -0.172.

Consider `OC[C@H]1O[C@@H](n2cnc3c2NC=NC[C@@H]3O)C[C@H]1O`, for which the z-score came out at 0.532.

For the compound `COc1ccc2c3c1OC1C[C@@H](O)C=C[C@@]31CCN(C)C2` (stereo partly drawn), the z-score turned out to be 0.378.

With `CC[C@H]1OC(=O)[C@H](C)[C@@H](O[C@H]2C[C@@](C)(OC)[C@@H](O)[C@H](C)O2)[C@H](C)[C@@H](O[C@@H]2O[C@H](C)C[C@H](N(C)C)[C@@H]2O)[C@](C)(O)C[C@@H](C)CN(C)[C@H](C)[C@@H](O)[C@]1(C)O`, the z-score was found to be 0.7.

As to `O=C(CCc1ccc(O)cc1)c1c(O)cc(O)cc1O[C@@H]1O[C@H](CO)[C@H](O)[C@H](O)[C@H]1O`, the z-score is 0.0784.

Consider `CN(C)c1cc(NC(=O)CNC(C)(C)C)c(O)c2c1C[C@@H]1C[C@H]3[C@H](N(C)C)C(=O)C(C(N)=O)=C(O)[C@@]3(O)C(=O)C1=C2O`, for which the z-score amounted to 0.166.

The compound `CC(C)(C)COc1ccc(-n2cc(C(=O)O)cn2)cc1C#N` gave a z-score of 0.953.

Consider `C[C@@H]1CCN(C(=O)CC#N)C[C@H]1N(C)c1ncnc2[nH]ccc12`, for which the z-score was 0.39.

Take `NC1CCC(Nc2nc(Nc3ccc(C(=O)N4CCCCC4)cc3)c3ncn(-c4cccc(F)c4)c3n2)CC1` (stereo not drawn): the z-score stood at 0.539.

The compound `O=c1ccn([C@@H]2O[C@H](CO)[C@H](O)[C@H]2O)c(=O)[nH]1` yielded a z-score of 0.584.

As to `C=C1C(=O)OC2C=C(C)CCC=C(C)CCC12` (stereo not drawn), the z-score is 0.643.

Compound `Nc1ncnc2c1ncn2[C@@H]1O[C@@H](CO)[C@H](O)[C@H]1O` came in with a z-score of 0.529.

As to `CC(=Cc1ccccc1)C=C1SC(=S)N(CC(=O)O)C1=O`, the z-score was found to be 1.04.

Turning to `COc1cc(O)c2c(c1)C(=O)c1cc(C)cc(O)c1C2=O`, the z-score stood at 1.13.

Still in this test, the particulars now being: TFE3-RCC viability, CellTiter-Glo, 48 h; measured here: UOK145 Z-AUC; stronger effect = lower value.
Turning to `CC=CC(=O)N(CC)c1ccccc1C`, the z-score turned out to be 0.523.

The compound `CO[C@H]1C=CC=C(C)C(=O)NC2=CC(=O)C(NCCN(C)C)=C(C[C@@H](C)C[C@H](OC)[C@@H](O)[C@@H](C)C=C(C)[C@@H]1OC(N)=O)C2=O` gave a z-score of -1.68.

`CCC(CC)[C@H](NC(C)=O)[C@@H]1[C@H](O)[C@@H](C(=O)O)C[C@@H]1N=C(N)N` registered a z-score of -0.0122.

Regarding `OC[C@H]1O[C@@H](n2cnc3c2NC=NC[C@@H]3O)C[C@H]1O`, the z-score amounted to 0.196.

`COc1ccc2c3c1OC1C[C@@H](O)C=C[C@@]31CCN(C)C2` (stereo partly drawn) had a z-score of -0.117.

On to `CC[C@H]1OC(=O)[C@H](C)[C@@H](O[C@H]2C[C@@](C)(OC)[C@@H](O)[C@H](C)O2)[C@H](C)[C@@H](O[C@@H]2O[C@H](C)C[C@H](N(C)C)[C@@H]2O)[C@](C)(O)C[C@@H](C)CN(C)[C@H](C)[C@@H](O)[C@]1(C)O`, for which the z-score worked out at 0.923.

Take `O=C(CCc1ccc(O)cc1)c1c(O)cc(O)cc1O[C@@H]1O[C@H](CO)[C@H](O)[C@H](O)[C@H]1O`: the z-score is -0.273.

The compound `CN(C)c1cc(NC(=O)CNC(C)(C)C)c(O)c2c1C[C@@H]1C[C@H]3[C@H](N(C)C)C(=O)C(C(N)=O)=C(O)[C@@]3(O)C(=O)C1=C2O` returned a z-score of 0.881.

The compound `CC(C)(C)COc1ccc(-n2cc(C(=O)O)cn2)cc1C#N` gave a z-score of 0.498.

As for `C[C@@H]1CCN(C(=O)CC#N)C[C@H]1N(C)c1ncnc2[nH]ccc12`, the z-score was -0.115.

As to `NC1CCC(Nc2nc(Nc3ccc(C(=O)N4CCCCC4)cc3)c3ncn(-c4cccc(F)c4)c3n2)CC1` (stereo not drawn), the z-score came to 0.657.

For the compound `O=c1ccn([C@@H]2O[C@H](CO)[C@H](O)[C@H]2O)c(=O)[nH]1`, the z-score was determined as 0.624.

`C=C1C(=O)OC2C=C(C)CCC=C(C)CCC12` (stereo not drawn) came in with a z-score of 0.399.

Compound `Nc1ncnc2c1ncn2[C@@H]1O[C@@H](CO)[C@H](O)[C@H]1O` had a z-score of 0.73.

`CC(=Cc1ccccc1)C=C1SC(=S)N(CC(=O)O)C1=O` showed a z-score of 0.683.

`COc1cc(O)c2c(c1)C(=O)c1cc(C)cc(O)c1C2=O`: the z-score is 1.08.
